Our source for the Inhibition values is ChEMBL document CHEMBL1157539, “Thousands of chemical starting points for antimalarial lead identification” (Nature, 2010).

The structures appear in SMILES notation.

The first assay concerns Plasmodium falciparum. In words: GSK_TCMDC: Inhibition of Plasmodium falciparum 3D7 in whole red blood cells, using parasite LDH activity as an index of growth. Test compounds present at 2uM. The assay is classed as functional.
As to `COc1ccccc1C1CCN(C2CCC(NC(=O)/C=C/c3cc(C(F)(F)F)ccc3F)CC2)CC1` (stereo not drawn), the Inhibition was 97%.
`O=C(NCc1cccc2ccccc12)C(c1cc2ccccc2o1)N1CCN(C(c2ccccc2)c2ccccc2)CC1` (stereo not drawn) yielded an Inhibition of 99%.
On the same count and under the same terms, then `CCN(CCCN1CCCCC1)c1cc(C)nc(Nc2cc(Cl)cc(Cl)c2)n1.O=C(O)C(F)(F)F`, with 100%.

The next assay has as its system Plasmodium falciparum. In words: GSK_TCMDC: Inhibition of Plasmodium falciparum Dd2 in whole red blood cells, using parasite LDH activity as an index of growth. Test compounds present at 2uM. The assay is classed as functional.
`Cc1ccc(-c2noc(COc3ccccc3C(=O)NC3CCCC3)n2)cc1` gave an Inhibition of 92%.
Still for that read-out and setting: for `CN1CCCC1CCNCc1cccc(-c2cnc(N3CCCC(C)(C)C3)nc2)c1` (stereo not drawn) the value was 95%.
Same read-out and setting: for `Cc1cccc2nc(-c3ccc(-c4ccc(CNCCN5CCNCC5)cc4)s3)[nH]c12.O=C(O)C(F)(F)F` the value was 0%.
On to `Oc1ccc(Cl)c2c1C(c1ccccc1)=NCC2`, for which the Inhibition turned out to be 43%.
In turn, `O=C(CC1NC(=O)c2ccccc21)Nc1ccc(-c2cccc(-c3nc4cc(C(F)(F)F)ccc4[nH]3)c2)cc1` (stereo not drawn) showed an Inhibition of 36%.
Regarding `Cc1ccc(C2(C)CN(CCCOc3cccc(-c4ccc(C(=O)NC(C)C)cc4)c3)CCO2)cc1` (stereo not drawn), the Inhibition came to 89%.
In the case of `COc1ccc(OC)c(-c2ccc(O)c(CNCC(C)c3ccccc3)c2)c1` (stereo not drawn), the Inhibition is recorded as 96%.
Same read-out and setting: then `O=C(O)C(F)(F)F.c1cc(CNCCc2ccncc2)cc(-c2ccc(-c3nc4ccccc4[nH]3)s2)c1`, with 97%; and `COc1cc([N+](=O)[O-])ccc1NC(=O)c1cc(Cl)ccc1O`, with 100%.
As to `O=C(/C=C/c1ccc(Cl)c(Cl)c1)NCCCCCCN1CCN(C(=O)Nc2ccc(F)c(Cl)c2)CC1`, the Inhibition is reported as 2%.
The same measure, in the same setting: for `Oc1ccc(Cl)cc1-c1cc(C(F)(F)F)nc(-c2ccccc2)n1` the value was 92%; for `CC(=O)OCCN1C(=O)c2ccc3c4c(ccc(c24)C1=O)C(=O)N(CCOC(C)=O)C3=O`, 1%; for `CCOc1ccc(NC(C)=O)c(O)c1`, 0%.
In turn, `COc1ccc(NC(=O)[C@H](Cc2ccccc2)Nc2cc(C)nc(Nc3ccccc3)n2)cc1.O=C(O)C(F)(F)F` returned an Inhibition of 92%.
`Cc1cc(CNCCCCCCCNCc2ccc(-c3ccccc3)cc2)ccc1O` returned an Inhibition of 6%.
On the same count and under the same terms, then `COc1cc2ccccc2cc1CNCCCCCCNCc1cc2ccccc2cc1OC.CS(=O)(=O)O`, with 24%.
Molecule `Cc1cc(N[C@@H](CC(C)C)C(=O)Nc2ccccc2)nc(NCCc2ccc(F)cc2)n1.O=C(O)C(F)(F)F` had an Inhibition of 94%.
On the same count and under the same terms, for `OC(c1ccc(Cl)cc1)(c1ccc(Cl)cc1)C(c1ccc(Cl)cc1)n1ccnc1` (stereo not drawn) the value was 100%; for `Cc1csc(-c2nc(NCCc3c(C)noc3C)ncc2-c2ccsc2)n1`, 82%; for `CCCn1c(Sc2ccc(C#N)c([N+](=O)[O-])c2)nnc1-c1ccc(N(C)C)cc1`, 98%.
Still for that read-out and setting: then `O=C(O)C(F)(F)F.OCCN1CCN(Cc2ccc(-c3ccc(-c4nc5cc(F)ccc5[nH]4)cc3)cc2)CC1`, with 99%; and `S=C(NCCCCCN1CCC(c2c[nH]c3ccccc23)CC1)Nc1cccc(I)c1`, with 14%; and `O=C(NCc1ccccc1)OC1CNCCC1c1ccc(C(O)Cc2ccccc2)cc1.O=C(O)C(F)(F)F` (stereo not drawn), with 5%.
The molecule `COc1ccc2nccc([C@@H](O)CN3CCC(NCc4ccc5cccc(O)c5n4)CC3)c2n1.CS(=O)(=O)O` displayed an Inhibition of 13%.
Still for that read-out and setting: for `NCCCNc1ccnc2cc(Cl)ccc12` the value was 25%; for `O=C(c1ccc(F)cc1)N1CCOC(CCN2CCC(c3ccccc3)CC2)(c2ccc(Cl)c(Cl)c2)C1` (stereo not drawn), 84%.
In turn, `Cc1nc2ccc3ccc(CNc4ccc(C(=O)CC(CCC(=O)O)C(=O)O)cc4)cc3c2c(=O)[nH]1.[Cl-].[Na+]` (stereo not drawn) showed an Inhibition of 96%.
Molecule `CCn1cc(CN2CCCC(C(=O)Nc3ccc(-c4nc5ccccc5[nH]4)cc3)C2)cn1` (stereo not drawn) gave an Inhibition of 26%.
Molecule `Fc1ccc2[nH]c(-c3cccc(-c4ccc(CN5CCN(CCN6CCOCC6)CC5)cc4)c3)nc2c1.O=C(O)C(F)(F)F` returned an Inhibition of 100%.
For `Cc1noc(C)c1C(=O)N1CCc2cc3nccc(N4CCN5CCC[C@H]5C4)c3cc21`, the Inhibition is 9%.
In the case of `CS(=O)(=O)c1ccc2c(c1)CCN(CCC1CCC(NC(=O)c3cc4cccc(Br)c4[nH]3)CC1)CC2` (stereo not drawn), the Inhibition was determined as 7%.
`CCN(C)CCCn1c(N(C)C)nc2cc(-n3cnc4cc(-c5ccc(Cl)cc5)sc4c3=O)ccc21.O=C(O)C(F)(F)F` gave an Inhibition of 12%.
Turning to `O=S(=O)(c1cccc2cccnc12)N1CCN(C2CCCCC2)CC1`, the Inhibition is reported as 10%.
Consider `COc1ccc2nccc([C@@H](O)CN3CCC(NC(=O)C(=Cc4ccc(Cl)cc4Cl)c4ccc(-c5ccccc5)cc4)CC3)c2c1`, for which the Inhibition is on record as 98%.
The molecule `CN1CCC(NCc2ccc(-c3ccc(C(F)(F)F)cc3)cc2)CC1` had an Inhibition of 71%.
In the case of `CC(C)n1c(C2CCN(CC3CCN(C(=O)/C=C/c4ccc(Cl)c(Cl)c4)CC3)CC2)nc2ccccc21`, the Inhibition was determined as 7%.
In the case of `Cc1ccccc1C1CCN(C2CCC(NC(=O)/C=C/c3ccc(F)c(F)c3)CC2)CC1` (stereo not drawn), the Inhibition was 7%.
Turning to `COc1ccccc1C1CCN(C2CCC(NC(=O)/C=C/c3cc(C(F)(F)F)ccc3F)CC2)CC1` (stereo not drawn), the Inhibition is on record as 32%.
`O=C(NCc1cccc2ccccc12)C(c1cc2ccccc2o1)N1CCN(C(c2ccccc2)c2ccccc2)CC1` (stereo not drawn): the Inhibition came out at 90%.
In turn, `CCN(CCCN1CCCCC1)c1cc(C)nc(Nc2cc(Cl)cc(Cl)c2)n1.O=C(O)C(F)(F)F` returned an Inhibition of 99%.
